Structures are written as SMILES. Records with an inconclusive call do not appear. The source made the active and inactive calls. Unless noted, calls come from the whole dose curve.

Assay [1] is described as follows: qHTS for Inhibitors of the Functional Ribonucleoprotein Complex (vRNP) of Lassa (LASV) Arenavirus: LASV Primary Screen - GLuc reporter signal (AID 1347082; calls by dose curve; tested in HEK293 reporter line; note: nearly all actives have a fitted effect of over 60% in size; note: potency is the fitted concentration of half-maximal effect; for activity change, negative = inhibition: % is set by controls: 0 for no effect and ±100 for the full control effect). For orientation: Quantitative high-throughput screening tests each substance at several concentrations.
Assay [2] in a line: qHTS for Inhibitors of the Functional Ribonucleoprotein Complex (vRNP) of Lassa (LASV) Arenavirus: Viability assay - alamar blue signal for LASV Primary Screen (AID 1347083; calls by dose curve; tested in HEK293 reporter line; note: nearly all actives have a fitted effect of over 80% in size; note: potency is the fitted concentration of half-maximal effect).
Assay [3] deals with Nucleoprotein (Lymphocytic choriomeningitis virus (strain Armstrong)) (UniProt P09992). Description: qHTS for Inhibitors of the Functional Ribonucleoprotein Complex (vRNP) of Lymphocytic Choriomeningitis Arenaviruses (LCMV): LCMV Primary Screen - GLuc reporter signal (AID 1347086). For activity change, negative = inhibition: % is set by controls: 0 for no effect and ±100 for the full control effect. Note: nearly all actives have a fitted effect of over 70% in size. Note: potency is the fitted concentration of half-maximal effect.
Chain of Nucleoprotein (Lymphocytic choriomeningitis virus (strain Armstrong)) (P09992 whole entry, looked up): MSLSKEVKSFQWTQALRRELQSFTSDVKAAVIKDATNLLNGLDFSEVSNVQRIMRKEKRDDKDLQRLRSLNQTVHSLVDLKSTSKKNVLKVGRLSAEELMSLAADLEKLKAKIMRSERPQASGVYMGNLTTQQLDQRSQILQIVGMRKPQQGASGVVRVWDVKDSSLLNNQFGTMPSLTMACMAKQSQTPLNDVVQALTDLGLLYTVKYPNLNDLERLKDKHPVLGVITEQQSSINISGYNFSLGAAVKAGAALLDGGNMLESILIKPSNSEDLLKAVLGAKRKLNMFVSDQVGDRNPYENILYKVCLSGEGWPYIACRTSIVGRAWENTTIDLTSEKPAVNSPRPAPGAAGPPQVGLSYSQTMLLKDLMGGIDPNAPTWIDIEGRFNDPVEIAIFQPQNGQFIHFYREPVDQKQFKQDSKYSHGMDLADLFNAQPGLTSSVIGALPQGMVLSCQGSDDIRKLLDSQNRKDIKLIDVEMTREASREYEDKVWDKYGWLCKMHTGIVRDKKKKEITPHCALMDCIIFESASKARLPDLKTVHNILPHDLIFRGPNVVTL
Assay [4] can be described thus: Cytotoxicity counterscreen for inhibitors of SARS-CoV-2 cell entry (AID 1645845). Note: nearly all actives have a fitted effect of over 50% in size. Note: potency is the fitted concentration of half-maximal effect. The method in brief:
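Expi293F/hACE2 cells seeded overnight; cpd pin-transferred in DMSO, 1 h preincubation, + media, 48 h 37 C 5% CO2; ATPLite 1step luminescence; normalized to cells and no cells.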

A short description of assay [5]: Primary qHTS to identify inhibitors of SARS-CoV-2 cell entry (AID 1645846). Note: nearly all actives have a fitted effect of over 45% in size. Note: potency is the fitted concentration of half-maximal effect. To be noted: activity change, negative = inhibition: at 57.1 µM (top of the series) unless noted. The method in brief:
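HEK293 cells stably expressing human ACE2, pre-treated 1 h with compound, then infected with MLV particles pseudotyped with Wuhan-Hu-1 spike (C-terminal 19-aa truncation). Luciferase luminescence after 48 h at 37 °C, normalised to spike PP and bald PP.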

Assay [6] is described as follows: Validation screen for inhibitors of Lassa infection (AID 463096). Note: % is set by controls: 0 for no effect and ±100 for the full control effect.
A short description of assay [7]: Inducers of the Endoplasmic Reticulum Stress Response (ERSR) in human glioma: Validation (AID 504836; active = well fitted curve in the direction sought with a large enough effect; an effect the other way counts as inactive or inconclusive; note: 0% is about no effect). The method in brief:
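Stably transfected U87-MG human glioma cells carrying a GRP78-based luminescent sensor were seeded at 1000 cells/well, pin-dosed with compounds and incubated 16 h. Luciferase reagent was then added, and end-point luminescence was read after 10 min at room temperature.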

Assay [8] has as its target Alpha-galactosidase (Coffea arabica) (UniProt Q42656). Nature of the assay: Counterscreen for Glucocerebrosidase Inhibitors: qHTS Assay for Coffee Bean alpha-Galactosidase at pH 4.5 (AID 957; active = well fitted curve in the direction sought with a large enough effect; an effect the other way counts as inactive or inconclusive;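 note: plate controls were enzyme alone for no effect and no enzyme for full effect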). The method in brief:
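Green coffee bean enzyme (2 nM final) was incubated with compounds (0.7 nM to 77 uM) and 4-methylumbelliferyl alpha-D-galactopyranoside (80 uM final) in 50 mM citric acid, 0.005% Tween-20, pH 4.5, 20 min at room temperature; AC50 from Hill fits.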

For assay [9] the target is unchanged. Description: Counterscreen for Glucocerebrosidase Inhibitors: qHTS Assay for Coffee Bean alpha-Galactosidase at pH 5.9 (AID 998; active = well fitted curve in the direction sought with a large enough effect; an effect the other way counts as inactive or inconclusive;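 note: plate controls were uninhibited enzyme for no effect and no-enzyme basal signal for full effect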). The method in brief: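 Green coffee bean enzyme (2 nM final) was incubated with compounds (0.7 nM–77 uM) and 4-methylumbelliferyl alpha-D-galactopyranoside (80 uM) in citrate buffer pH 5.9, 20 min at room temperature. High-pH stop; fluorescence 365/440 nm; AC50 from Hill fits.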

Assay [10] is described as follows: qHTS profiling of the MIPE4 collection as inhibitors of Plasmodium falciparum (3D7) proliferation (AID 743344; call rule not given here;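 note: scaled between DMSO vehicle wells and 0.29 µM artemisinin as full inhibition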). The following applies: P. falciparum 3D7 in erythrocytes, SYBR Green DNA fluorescence, 72 h; at 28.5 µM (top of the series) unless noted. A digest of the protocol:
(§1)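 Erythrocytes infected with P. falciparum (0.3% parasitemia, 2.5% hematocrit) incubated with compounds 72 h at 37 C, 5% CO2. Lysis with saponin/Triton buffer containing SYBR Green I, overnight at room temperature in the dark; DNA fluorescence (485/535 nm) normalised to 0.29 uM artemisinin and DMSO.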

Assay [11] is described as follows: qHTS profiling of the MIPE4 collection as inhibitors of Plasmodium falciparum (DD2) proliferation (AID 743345; call rule not given here). The following applies: P. falciparum Dd2 in erythrocytes, SYBR Green DNA, 72 h; at 28.5 µM (top of the series) unless noted. A digest of the protocol: as §1
Assay [12] in a line: qHTS profiling of the MIPE4 collection as inhibitors of Plasmodium falciparum (DD2) proliferation (Rep 2) (AID 743346; call rule not given here). To be noted: P. falciparum Dd2 in erythrocytes, SYBR Green DNA, 72 h; at 28.5 µM (top of the series) unless noted. A digest of the protocol: as §1
Assay [13] in a line: Primary qHTS for Huh7 cytotoxicity: counterscreen for inhibitors of MERS-S pseudotyped particle cell entry (AID 1479147). The following applies: outcome: dose series up to 57.1 µM unless noted.
The nature of assay [14]: Primary qHTS for inhibitors of MERS-S pseudo-typed particle cell entry (AID 1479149). Note: % is set by controls: 0 for no effect and ±100 for the full control effect; nearly all actives have a fitted effect of over 60% in size.
Assay [15] is described as follows: Primary qHTS for Vero E6 cytotoxicity: counterscreen for inhibitors of SARS-S pseudo-typed particle cell entry (AID 1479150). To be noted: outcome: dose series up to 57.1 µM unless noted.

Chain of Alpha-galactosidase (Coffea arabica) (Q42656 whole entry, looked up): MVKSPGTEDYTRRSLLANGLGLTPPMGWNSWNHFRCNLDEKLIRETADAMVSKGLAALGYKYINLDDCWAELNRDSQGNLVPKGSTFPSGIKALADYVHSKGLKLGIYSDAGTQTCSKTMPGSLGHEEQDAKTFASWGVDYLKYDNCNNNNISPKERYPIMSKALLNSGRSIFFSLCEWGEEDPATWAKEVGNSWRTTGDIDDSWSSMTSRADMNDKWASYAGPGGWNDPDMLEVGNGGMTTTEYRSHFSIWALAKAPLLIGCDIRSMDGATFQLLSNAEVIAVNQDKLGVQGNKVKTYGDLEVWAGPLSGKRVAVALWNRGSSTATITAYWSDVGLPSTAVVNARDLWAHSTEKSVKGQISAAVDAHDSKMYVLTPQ

Regarding `COc1cc2c(cc1-c1c(C)noc1C)ncc1[nH]c(=O)n([C@H](C)c3ccccn3)c12`, the Potency in assay [1] is 13.7 µM (active); in [2] it was 17.2 µM (active); in assay [3], 9.68 µM (active). Moreover, the Potency result in assay [4] is “inactive”. Besides, the activity change, negative = inhibition in assay [5] was -29%.

For `CCN(CC)CCNC(=O)c1ccc2nc(-c3ccccc3)c(-c3ccc(CN4CCC(n5c(=O)[nH]c6ccccc65)CC4)cc3)nc2c1`, the Potency in assay [1] is 34.3 µM (active); in assay [2] it was 21.7 µM (active); in assay [4] it was 5.62 µM (active); in assay [5], 4.47 µM (active).

In the case of `CN(C)C(=O)/N=N/C(=O)N(C)C`, the Potency result in assay [6], in assay [1], in assay [2] and in assay [3] was “inactive” in each case. The result in [7] was inactive.

With `CC(C)=CC[C@@H](O)C1=CC(=O)c2c(O)ccc(O)c2C1=O`, the Potency entry in assay [1], in [2], in [3] and in assay [5] was “inactive” throughout.

Regarding `COc1cc2c(cc1OC)CN(CCc1ccc(NC(=O)c3cc(OC)c(OC)cc3NC(=O)c3cnc4ccccc4c3)cc1)CC2`, the Potency result in assay [1], in assay [3] and in assay [4] was “inactive” in each case. Further, the Potency in assay [2] was 19.3 µM (active).

Take `C=CCn1c(=O)c2c(nc(-c3ccc(S(=O)(=O)O)cc3)n2C)n(C)c1=O`: the call in [8], in [9] and in assay [7] was inactive. Besides, the Potency entry in assay [6], in assay [1], in assay [2] and in [3] was “inactive” each time.

On to `O=c1[nH]c(=O)n([C@H]2C[C@@H](O)[C@@H](CO)O2)cc1C=CBr`, for which the outcome in [7] was inactive. The compound further came in with a parasite growth, % of DMSO control in assay [10] of 139%. Moreover, the parasite growth remaining, % of DMSO control (lower = more inhibition) in assay [11] is 118%. The parasite growth, % of control (lower = inhibition) in assay [12] was 157%. Besides, the Potency entry in assay [1], in assay [2] and in assay [3] was “inactive” throughout.

In the case of `CCc1ccc(OCc2ccccc2C(=O)Nc2ccc3nc(C)cc(N)c3c2)cc1`, the Potency is 12.2 µM (active) in [1], 21.7 µM (active) in assay [2], 15.8 µM (active) in [4] and 10 µM (active) in assay [5].

`C[C@]1(c2nc3c(C(N)=O)cccc3[nH]2)CCCN1`: the Potency result in [1], in [3] and in assay [4] was “inactive” in each case. For the same compound, the Potency in assay [2] is 2.73 µM (active). Also, the activity change, negative = inhibition in assay [5] is -3.68%.

With `N[C@@]1(C(=O)O)CS(=O)(=O)[C@H]2[C@H](C(=O)O)[C@H]21`, the Potency entry in assay [1], in [3], in assay [4] and in assay [5] was “inactive” in each case. Moreover, in assay [2], the Potency is 19.3 µM (active).

In the case of `C[S+](C)CCC(N)C(=O)O` (stereo unspecified), the Potency result in assay [1], in assay [2], in [14] and in assay [4] was “inactive” in each case. In addition, the call in [13] and in [15] was inactive. The activity change, negative = inhibition in assay [5] is -29.8%.

As for `COc1cc(Nc2ncc(F)c(Nc3ccc4c(n3)N(COP(=O)(O)O)C(=O)C(C)(C)O4)n2)cc(OC)c1OC`, the Potency result in assay [1], in [4] and in [5] was “inactive” each time. Moreover, the Potency in assay [2] was 2.43 µM (active).

For the origin of these results see PubChem BioAssay (NCATS).
